Data taken from PubChem BioAssay (NCI).
Compounds without any hit were thinned out: in the full panel of roughly 79,000, 15% have a hit. Rule as the data show it: active = growth inhibition above about 70%; inactive = the rest.

What was measured:
[1] = NCI Yeast Anticancer Drug Screen. Data for the rad50 strain (AID 155);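 also: 0% = growth of vehicle-only cultures of the same strain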; conditions: S. cerevisiae rad50 strain growth inhibition; at 50.0 µM; hits give high values
Summary of the method: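 Compounds were tested on a yeast strain with an engineered DNA damage repair alteration; the reported value is growth inhibition normalised to vehicle treatment.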

[2] = NCI Yeast Anticancer Drug Screen. Data for the mec2-1 strain (AID 157); conditions: S. cerevisiae mec2-1 strain, at 50.0 µM, hits give high values
Summary of the method: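 Readout is yeast growth inhibition, normalised to vehicle-treated controls, in the mec2-1 strain exposed to compound.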

[3] = NCI Yeast Anticancer Drug Screen. Data for the sgs1 mgt1 strain (AID 161);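 also: 0% = growth of cultures given vehicle only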; conditions: S. cerevisiae sgs1 mgt1 strain, at 50.0 µM, hits give high values
Summary of the method: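 Growth of a repair-deficient yeast mutant was monitored after compound treatment and expressed as inhibition relative to vehicle-treated cultures.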

[4] = NCI Yeast Anticancer Drug Screen. Data for the cln2 rad14 strain (AID 165);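 also: 0% = growth equal to vehicle treated cultures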; conditions: S. cerevisiae cln2 rad14 strain, at 50.0 µM, hits give high values
Summary of the method: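 Relative to vehicle controls, growth inhibition of compound-treated cln2 rad14 yeast was recorded.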

[5] = NCI Yeast Anticancer Drug Screen. Data for the bub3 strain (AID 167); conditions: S. cerevisiae bub3 mutant strain, at 50.0 µM, hits give high values
Summary of the method: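 Growth of a checkpoint-deficient yeast mutant is measured after compound exposure. Values represent inhibition relative to vehicle.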

[6] = NCI Yeast Anticancer Drug Screen. Data for the mlh1 rad18 strain (AID 175); conditions: S. cerevisiae mlh1 rad18 strain growth inhibition; at 50.0 µM; hits give high values
Summary of the method: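 Test agents were incubated with a yeast strain of defined genotype (DNA damage repair defect). Inhibition of growth was derived by comparison with vehicle-exposed cultures.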

Measured: growth inhibition

N#Cc1c(NC(=S)NC(=O)c2ccccc2)nc2c(c1-c1ccccc1)CCCC2
inactive: [1] 28% | [2] 17.9% | [3] 30.1% | [4] 1.05% | [5] 17.4% | [6] 21.6%

CC(O)(c1ccc(Cl)cc1)c1ccc(Cl)cc1
inactive: [1] -4.05% | [2] -18.9% | [3] 1.2% | [4] -52.6% | [5] -8.75% | [6] -15.8%

OCCSCCCCCCSCCO
inactive: [1] 6.95% | [2] 1.7% | [3] 5.85% | [4] 10.6% | [5] 2.7% | [6] 5.8%

CCCCCCCCCCC/C(C)=N/Nc1ccc([N+](=O)[O-])cc1[N+](=O)[O-]
inactive: [1] 5.65% | [2] -5.15% | [3] 2.15% | [4] 11.8% | [5] -0.2% | [6] -13%

C1=C(c2ccccc2)N(c2ccccc2)N=C(c2ccccc2)C1
inactive: [1] 0.85% | [2] -19.7% | [3] 6% | [4] -10.4% | [5] -1.65% | [6] 18.6%

c1ccc(-c2nnc(SCc3nc4ccccc4[nH]3)o2)cc1
inactive: [1] 5.65% | [2] 9.75% | [3] 29.8% | [4] 36.3% | [5] 20.4% | [6] 52%

O=C(CNC(=O)OCc1ccccc1)NCCNCCNC(=O)CNC(=O)OCc1ccccc1
inactive: [1] -26.9% | [2] 6.7% | [3] -5.65% | [4] 36.2% | [5] 8.45% | [6] -0.4%

COc1cc(O)c(C(=O)CC(C)=O)c(OC)c1
inactive: [1] -14.9% | [2] -14.8% | [3] -3.7% | [4] -0.9% | [5] 10.9% | [6] -11.7%

O=C(Nc1ccc2c(c1)Cc1cccc(F)c1-2)C(F)(F)F
inactive: [1] 4.7% | [2] -1.45% | [3] 2.9% | [4] -1.5% | [5] 36.7% | [6] 7.3%

COc1c(C)c(OC)c(C(=O)CC(C)C)c(OC)c1C
inactive: [1] 0.4% | [2] 5.05% | [3] 35.2% | [4] 20.4% | [5] 19.7% | [6] -29.6%

CCOC(=O)/C=C/C(=O)O.[Cu+2]
inactive: [1] 5.2% | [2] -14.3% | [3] -4% | [4] -13.7% | [5] -17.2% | [6] 11.9%

N#CN1CCC2CC(=O)CCC2C1 (stereo unspecified)
inactive: [1] 6.2% | [2] 2.95% | [3] -6.5% | [4] 5.75% | [5] 0.75% | [6] -10.6%

O=C1c2c(Cl)cccc2C(c2ccccc2)c2cccc(Cl)c21
inactive: [1] 29% | [2] -4.15% | [3] -1.55% | [4] -11.5% | [5] 7.35% | [6] 23.2%

O=C(OC(c1ccc(Cl)cc1)c1ccc(Cl)cc1)C(c1ccc(Cl)cc1)c1ccc(Cl)cc1
inactive: [1] 15.5% | [2] 10.4% | [3] 14.8% | [4] -13.5% | [5] -3.35% | [6] 30.7%

CCNC(CCCC1CCCCC1)C(=O)O (stereo unspecified)
inactive: [1] -0.9% | [2] -18.4% | [3] -3.5% | [4] -27.2% | [5] -18.5% | [6] 4.7%

O=C1N2CCCSC2=NC1(c1ccccc1)c1ccccc1
inactive: [1] -7.15% | [2] 0.7% | [3] 1.75% | [4] 11.2% | [5] 13.2% | [6] -0.05%

CCOC(=O)c1[nH]c(C)c(/C(C)=N\NC(N)=O)c1C
inactive: [1] -20.2% | [2] -14.7% | [3] -7.4% | [4] -20.9% | [5] 8% | [6] 10.5%

Cn1c(=O)c2c(nc(N3CCOCC3)n2CCCNCC(O)c2ccc(O)c(O)c2)n(C)c1=O (stereo unspecified)
inactive: [1] -40.9% | [2] 4.3% | [3] -13.2% | [4] -29.9% | [5] -2.1% | [6] -21.6%

CCC(C#N)C1=CCCCCC1 (stereo unspecified)
inactive: [1] 31.8% | [2] 3.75% | [3] 19.4% | [4] 11.7% | [5] 4.6% | [6] 20.6%

COc1ccc(/C=N/Nc2ccc(S(=O)(=O)O)cc2)cc1
inactive: [1] 5.45% | [2] -12.6% | [3] -18.7% | [4] -6.45% | [5] -21.2% | [6] 13.2%

CC(=O)c1cc2c(cc1C)C(C)(C)CCC2C (stereo unspecified)
inactive: [1] -0.75% | [2] -24.8% | [3] -7.3% | [4] -5% | [5] 7.35% | [6] 2.3%

CC(OP(=O)(O)O)C(N)C(=O)O (stereo unspecified)
inactive: [1] 0.4% | [2] -34% | [3] -44.9% | [4] -39.1% | [5] -19.9% | [6] -5.2%

COc1cccc(NC(=O)NC(C)(C)C)c1
inactive: [1] 8.2% | [2] -16.1% | [3] 1.2% | [4] -42.1% | [5] -0.7% | [6] -0.05%

COc1c(C=O)c2c(c(OC)c1OC)-c1ccc(OC)c(=O)cc1[C@@H](NC(C)=O)CC2
inactive: [1] 12.5% | [2] -9.6% | [3] -0.25% | [4] 7.15% | [5] 2.9% | [6] -0.95%

Nc1ccccc1SC1CCCCC1O (stereo unspecified)
inactive: [1] -4.9% | [2] 2.2% | [3] -5.3% | [4] -8.2% | [5] 3.75% | [6] -7.15%

Cc1ccnn1CCc1ccc(Cl)cc1Cl
inactive: [1] 18.1% | [2] 15.3% | [3] 34.1% | [4] 11.4% | [5] 29.5% | [6] -4.55%

CC(NC(=O)NC(C)(C)C)NC(=O)C(N)CC(=O)O (stereo unspecified)
inactive: [1] -51.8% | [2] -20.1% | [3] -25.4% | [4] 19.4% | [5] 12.7% | [6] -20.4%

CCCCCN(CCCCC)CC(O)c1cc(-c2ccccc2)nc2c(Cl)cc(Cl)cc12 (stereo unspecified)
inactive: [1] 42% | [2] -1.1% | [3] 26.5% | [4] 18% | [5] 46.5% | [6] 39.1%

Cc1ccc(N(C)S(=O)(=O)c2ccc([N+](=O)[O-])cc2)cc1
inactive: [1] 8.4% | [2] -2.65% | [3] 29.1% | [4] 21.1% | [5] 42.1% | [6] 26.2%

O=C(O)C(c1ccccc1)S(=O)(=O)c1ccccc1 (stereo unspecified)
inactive: [1] 3.55% | [2] -7% | [3] 8.85% | [4] -16.7% | [5] -11.5% | [6] 5.95%

CCC(C)NC(=O)c1ccccc1 (stereo unspecified)
inactive: [1] 16.8% | [2] 17.7% | [3] 7.8% | [4] -34.5% | [5] 1.75% | [6] 15.3%

COC1(OC)CCC2=C(C)C(=O)CCC2(CO)C1 (stereo unspecified)
inactive: [1] 15.7% | [2] -2.95% | [3] -5.95% | [4] -51.8% | [5] -14.4% | [6] -1.9%

C[N+](C)(CCCn1ccnc1[N+](=O)[O-])CCCn1ccnc1[N+](=O)[O-]
inactive: [1] -15.3% | [2] -6% | [3] 14.8% | [4] 3.55% | [5] -14.8% | [6] 4.8%

O=C1c2ccccc2C(=O)c2nc3ccc(Cl)cc3cc21
inactive: [1] -12.3% | [2] -18.4% | [3] 1.35% | [4] 21.3% | [5] -12.5% | [6] -10.8%

CC(=O)c1cccc(NC(=O)N2CCCCC2C)c1 (stereo unspecified)
inactive: [1] -4.9% | [2] 29.9% | [3] 8.9% | [4] -13.3% | [5] 15.2% | [6] -12.8%

COc1ccc(-c2c3c(n(C4OC(COC(C)=O)C(OC(C)=O)C(OC(C)=O)C4OC(C)=O)c(=S)c2C#N)CC(C)(C)CC3=O)cc1 (stereo unspecified)
inactive: [1] -2.05% | [2] -0.8% | [3] 10.8% | [4] -9.35% | [5] -0.05% | [6] 8.9%

COC(SC)(SC)c1cc(-c2c(Cl)cccc2Cl)no1
inactive: [1] -7.25% | [2] -7.55% | [3] -3.1% | [4] 4.3% | [5] 27.6% | [6] -4.15%

Cc1[nH]n(-c2nc(-c3ccccc3)cc(=O)[nH]2)c(=O)c1CCO
inactive: [1] -11.8% | [2] -31.5% | [3] -25.9% | [4] 10.8% | [5] -7.1% | [6] -13.2%

CC1(Br)CC2=C(CC1(C)Br)C(=O)C(c1ccccc1)=C(c1ccccc1)C2=O (stereo unspecified)
inactive: [1] 9.25% | [2] 17.1% | [3] 39.2% | [4] 25% | [5] 12.3% | [6] 23.4%

C/C(=N/NC(N)=S)c1ccc2ccccc2c1
inactive: [1] 17.4% | [2] 17.1% | [3] 43.8% | [4] 17.2% | [5] 28.9% | [6] 29.4%

O=C(NCC1=NCCN1)c1ccccc1
inactive: [1] 2.3% | [2] -2.7% | [3] -13.7% | [4] 12% | [5] 6.45% | [6] 10.7%
